The record followed here is PubChem BioAssay (NCI).

Structures are written as SMILES. This is part of a sample that, as a whole, favours compounds with a hit. Of some 83,000 tested, about 20% had one in any assay.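 Step 1: grow cells in 96-well plates. Step 2: add test compound at a single concentration. Step 3: incubate 48 h. Step 4: record percent growth.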 Values without a mark were called inactive. Calls of active or inactive are those of the source. The calls were made as follows: active = growth percent below 10; inactive = the rest.

Test systems include SR leukemia; RPMI-8226 leukemia; OVCAR-8 ovarian; OVCAR-5 ovarian; SK-OV-3 ovarian; IGROV1 ovarian; OVCAR-3 ovarian; HS 578T breast; NCI/ADR-RES ovarian; T-47D breast; BT-549 breast; MDA-MB-435 melanoma; SW-620 colon; MCF7 breast; HCT-116 colon; HCC-2998 colon; KM12 colon; OVCAR-4 ovarian.
What all share (experiment): NCI-60 one-dose screen, 48 h (100 = growth as untreated, 0 = no growth, -100 = all killed)
Common to all, as to details: 10 µM unless noted

As for `COc1cccc(/C=C(/C)c2ccc3cccc(OC)c3[o+]2)c1O`, the growth in the assay on SR leukemia is 92.1%; in the assay on RPMI-8226 leukemia, 93.1%; with OVCAR-8 ovarian it was 100%; in the assay with OVCAR-5 ovarian it was 104%; in the assay with SK-OV-3 ovarian it was 107%; in the assay with IGROV1 ovarian it was 94.5%. The growth is 114% with OVCAR-3 ovarian; 101% in the assay with HS 578T breast; 107% in the assay on NCI/ADR-RES ovarian; 100% in the assay on T-47D breast; 85.1% in the assay on BT-549 breast; 104% with MDA-MB-435 melanoma. Also, the growth in the assay with SW-620 colon is 106%; in the assay with MCF7 breast it was 90.9%; with HCT-116 colon it was 102%; in the assay with HCC-2998 colon, 120%; with KM12 colon, 99.1%.
Consider `CNC(=O)c1cc(-n2ccc3cc(NC(=O)Nc4ccc(N5CCOCC5)c(C(F)(F)F)c4)ccc32)ccn1`, for which the growth is 9.16% (active) with SR leukemia; -26.7% (active) in the assay on RPMI-8226 leukemia; 60.6% in the assay on OVCAR-8 ovarian; 65.1% with OVCAR-5 ovarian; 102% in the assay with SK-OV-3 ovarian; 32.3% in the assay on IGROV1 ovarian. The growth in the assay on OVCAR-3 ovarian is 76.4%; with HS 578T breast it was 32.2%; with NCI/ADR-RES ovarian, 47.9%; in the assay with T-47D breast it was 47%; with MDA-MB-435 melanoma, 40.2%; in the assay on SW-620 colon, 62.5%. For the same compound, the growth in the assay on MCF7 breast is 35.3%; in the assay with HCT-116 colon it was 20.5%; in the assay with HCC-2998 colon it was 87.4%; with KM12 colon, 7.44% (active).
Regarding `Cc1ccc(S(=O)(=O)N(CC[C@@H]2C[C@H]2c2cc3ccccc3o2)S(=O)(=O)c2ccc(C)cc2)cc1`, the growth in the assay on SR leukemia was 128%; in the assay on RPMI-8226 leukemia it was 101%; in the assay with OVCAR-8 ovarian it was 96.8%; in the assay on OVCAR-5 ovarian, 98%; with SK-OV-3 ovarian, 101%; with IGROV1 ovarian it was 101%. The growth with OVCAR-3 ovarian is 108%; in the assay on HS 578T breast it was 98.6%; in the assay with NCI/ADR-RES ovarian, 94%; in the assay on T-47D breast, 78.3%; in the assay with BT-549 breast it was 98%; with MDA-MB-435 melanoma, 104%. For the same compound, the growth was 95.2% in the assay on SW-620 colon; 79.6% with MCF7 breast; 92.5% in the assay with HCT-116 colon; 100% in the assay with HCC-2998 colon; 103% in the assay with KM12 colon.
Consider `Cc1cc(-c2ccc(Cl)cc2)n(Cc2nnc(SCC(=O)Nc3ccc(S(N)(=O)=O)cc3)n2-c2ccc([N+](=O)[O-])cc2)n1`, for which the growth was 72.5% in the assay with SR leukemia; 64.3% in the assay with RPMI-8226 leukemia; 88.7% in the assay with OVCAR-8 ovarian; 98.5% in the assay on OVCAR-5 ovarian; 112% in the assay on SK-OV-3 ovarian; 96.9% in the assay with IGROV1 ovarian. In addition, the growth in the assay on HS 578T breast was 96.7%; in the assay on NCI/ADR-RES ovarian, 84.3%; in the assay with T-47D breast, 70.3%; in the assay on BT-549 breast, 116%; with MDA-MB-435 melanoma, 87.4%; with SW-620 colon it was 84.5%. Also, the growth with MCF7 breast is 58%; in the assay with HCT-116 colon, 60.9%; with HCC-2998 colon, 97.8%; in the assay on KM12 colon, 79.6%.
In the case of `COC(=O)c1ccc(NC2=C/C(=N/S(=O)(=O)c3ccc(C(=O)O)cc3)c3ccccc3C2=O)cc1`, the growth with SR leukemia is 0.0887% (active); in the assay with RPMI-8226 leukemia, 2.88% (active); in the assay on OVCAR-8 ovarian, 9.15% (active); in the assay with OVCAR-5 ovarian it was 18.8%; with SK-OV-3 ovarian it was 106%; in the assay with IGROV1 ovarian, 11.3%. Further, the growth in the assay on OVCAR-3 ovarian was -28.6% (active); in the assay on HS 578T breast, -13.6% (active); in the assay on NCI/ADR-RES ovarian it was 4.23% (active); in the assay on T-47D breast it was 4.9% (active); in the assay with BT-549 breast, 84.2%; in the assay with MDA-MB-435 melanoma, -93.1% (active). In addition, the growth was -30% (active) in the assay on SW-620 colon, -58.2% (active) in the assay with MCF7 breast, 5.32% (active) in the assay on HCT-116 colon and 51.1% in the assay on KM12 colon.
Regarding `O=C(NNc1nc2cc(F)ccc2n2cccc12)c1ccncn1`, the growth with SR leukemia was 8.74% (active); with RPMI-8226 leukemia, 16.8%; with OVCAR-8 ovarian, 18.7%; in the assay on OVCAR-5 ovarian, 45%; in the assay on OVCAR-4 ovarian it was -6.78% (active); in the assay on IGROV1 ovarian it was 15.5%. Further, the growth in the assay with OVCAR-3 ovarian was 5.01% (active); in the assay on HS 578T breast, 42.8%; with NCI/ADR-RES ovarian, 5.87% (active); with T-47D breast, 4.38% (active); in the assay with BT-549 breast it was 21.9%; in the assay on MDA-MB-435 melanoma it was 31.5%. Moreover, the growth is 22.7% in the assay on SW-620 colon; 7.62% (active) with MCF7 breast; 18.3% in the assay with HCT-116 colon; 53.2% with HCC-2998 colon; 23.1% with KM12 colon.
Turning to `O=C1[C@H]2Cc3c([nH]c4ccccc34)[C@@H](c3c(Cl)cccc3Cl)N2C(=O)CN1C1CCN(CC2CCCCC2)CC1`, the growth is -0.0364% (active) with SR leukemia; 66.2% in the assay with RPMI-8226 leukemia; 99.6% in the assay with OVCAR-8 ovarian; 97.8% with OVCAR-5 ovarian; 109% in the assay on SK-OV-3 ovarian; 53.2% in the assay on IGROV1 ovarian. For the same compound, the growth in the assay with OVCAR-3 ovarian was 67.9%; in the assay with HS 578T breast it was 73.5%; in the assay with NCI/ADR-RES ovarian, 91.8%; with T-47D breast it was 94%; with BT-549 breast, 96.5%; with MDA-MB-435 melanoma it was 101%. Further, the growth in the assay on SW-620 colon was 65.8%; in the assay on MCF7 breast, 51.9%; in the assay on HCT-116 colon it was 35.5%; with HCC-2998 colon it was 85.3%; with KM12 colon it was 92%.
Regarding `Cc1cc2ncc(-c3cc4ccccc4c(N4CCN(C)CC4)n3)nc2cc1C`, the growth was -39.9% (active) in the assay with SR leukemia; -12.2% (active) in the assay with RPMI-8226 leukemia; 67.9% in the assay with OVCAR-8 ovarian; 31.9% with OVCAR-5 ovarian; 87.5% in the assay on SK-OV-3 ovarian; 42.3% in the assay with IGROV1 ovarian. Further, the growth is 61.9% in the assay with HS 578T breast; 40.2% with NCI/ADR-RES ovarian; -54% (active) in the assay on T-47D breast; 85.9% with BT-549 breast; -87.8% (active) in the assay on MDA-MB-435 melanoma; 1.46% (active) with SW-620 colon. Besides, the growth in the assay on MCF7 breast is -65% (active); with HCT-116 colon, -85.7% (active); in the assay on HCC-2998 colon it was -84.2% (active); with KM12 colon it was -3.53% (active).
